DT40 TDP1 no CPT – qHTS for Inhibitors of human tyrosyl-DNA phosphodiesterase 1 (TDP1): qHTS in cells in absence of CPT. 420,000 compounds, 15% hits. DT40 Tdp1-/- hTDP1 cells, no CPT, ATP luminescence, 48 h. Potency, µM (top dose mostly 46.2 µM), for inactives: top-dose activity change, negative = growth inhibition, most hits filed as inhibitors; also: potency is read from the fitted curve at half-maximal effect; nearly all actives have a fitted effect of over 55% in size
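No-CPT arm: Tdp1-/-;hTDP1 DT40 cells (400/well) plus compounds, incubated ≥48 hr at 37 °C. Readout CellTiter-Glo luminescence.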
12-LOX inh – Primary qHTS assay for inhibitors of human arachidonate 12S-lipoxygenase (ALOX12): Round 2. 580,000 compounds, 1.1% hits. Potency, µM (doses to about 108 µM), for inactives: at the highest dose activity change, negative = inhibition, most hits filed as inhibitors. Polyunsaturated fatty acid lipoxygenase ALOX12 (Homo sapiens), P18054. purified 12hLO, xylenol orange hydroperoxide absorbance. AID 1671190, 2021; also: potency is read from the fitted curve at half-maximal effect
Target sequence (P18054 whole entry, looked up): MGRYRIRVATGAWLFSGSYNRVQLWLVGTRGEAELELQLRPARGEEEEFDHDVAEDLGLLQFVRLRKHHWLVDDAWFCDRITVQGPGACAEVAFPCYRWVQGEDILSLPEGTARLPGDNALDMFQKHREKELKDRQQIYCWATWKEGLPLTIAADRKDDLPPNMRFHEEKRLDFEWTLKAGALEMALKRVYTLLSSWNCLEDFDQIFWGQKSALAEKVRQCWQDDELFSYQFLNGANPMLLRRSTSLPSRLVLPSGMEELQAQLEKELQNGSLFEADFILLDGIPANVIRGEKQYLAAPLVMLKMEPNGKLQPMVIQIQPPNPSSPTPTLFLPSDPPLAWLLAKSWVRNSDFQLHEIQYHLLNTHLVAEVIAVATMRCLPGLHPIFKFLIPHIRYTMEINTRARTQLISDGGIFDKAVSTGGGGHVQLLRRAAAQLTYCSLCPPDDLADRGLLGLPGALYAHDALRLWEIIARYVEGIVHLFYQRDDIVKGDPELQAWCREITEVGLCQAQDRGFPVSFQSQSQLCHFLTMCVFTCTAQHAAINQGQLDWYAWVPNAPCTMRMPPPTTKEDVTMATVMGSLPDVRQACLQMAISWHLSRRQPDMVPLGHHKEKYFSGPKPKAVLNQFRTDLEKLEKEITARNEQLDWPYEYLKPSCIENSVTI
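Purified human 12hLO at 150 nM in 25 mM Hepes, 0.01% Triton X-100, pH 7.0, preincubated 15 min at room temperature with compound. Reaction started with 40 uM arachidonic acid, 30 min at room temperature. Hydroperoxide measured by Fe-xylenol orange, 573/405 nm absorbance ratio.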
HT1080 IDH1KD tx – qHTS for induction of synthetic lethality in tumor cells producing 2HG: qHTS for the HT-1080-IDH1KD cell line; Potency, µM (top dose mostly 46.1 µM), for the others: top-dose activity, negative = toxicity, actives largely listed as cytotoxic; HT-1080 IDH1 knockdown viability, ATP luminescence, 48 h; 360,000 compounds, 2% hits;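 also: potency is read from the fitted curve at half-maximal effect; 0% = DMSO wells and -100% = cell-free medium wells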
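Viability of IDH1-knockdown HT-1080 fibrosarcoma cells was assessed by CellTiter-Glo after 48 h at 37 °C with titrated compound; concentration-effect curves were classified by fit quality and response size.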
HT1080-NT tox – qHTS for induction of synthetic lethality in tumor cells producing 2HG: qHTS for the HT-1080-NT fibrosarcoma cell line; Potency, µM (top dose mostly 46.1 µM), inactives show at the highest dose activity, negative = less viability, hits mostly cytotoxic; HT-1080-NT fibrosarcoma viability, CellTiter-Glo ATP luminescence, 48 h; 360,000 compounds, 1.6% hits;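 also: NT is the 2HG producing partner of a matched IDH1 knockdown line; potency is read from the fitted curve at half-maximal effect; 0% = DMSO-treated cells and -100% = media-only wells without cells; nearly all actives have a fitted effect of over 55% in size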
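HT-1080-NT fibrosarcoma cells (2HG-overproducing), 750 cells/well in RPMI with 5% FBS, dosed after 2 h and incubated 48 h at 37C. CellTiter-Glo luminescence normalized to DMSO and no-cell wells; concentration-response curves fitted and classed.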
IL-1B inflam inh – qHTS for Inhibitors of Inflammasome Signaling: IL-1-beta AlphaLISA Primary Screen; activity change, % at 57.5 µM; THP-1 LPS/ATP IL-1B secretion, AlphaLISA, 16 h; stronger effect = lower value; 360,000 compounds, 4.7% hits; in the data active = activity change below about -50%; inconclusive = mostly about -30% to -49%
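Secreted IL-1B measured by AlphaLISA bead assay after 16 h compound exposure of THP-1 cells; compounds (final up to 57.5 uM) added 1 h before LPS (250 ng/mL) and ATP (1.25 mM) stimulation; lower signal means less secretion.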
DT40 TDP1 CPT – qHTS for Inhibitors of human tyrosyl-DNA phosphodiesterase 1 (TDP1): qHTS in cells in presence of CPT; chicken DT40 Tdp1-/-;hTDP1 cells + 20 nM CPT, ATP luminescence, 48 h; Potency, µM (titrated, usually from 46.2 µM), for inactives: top-dose activity change, negative = growth inhibition, usual class: inhibitors; 420,000 compounds, 12% hits; also: potency is read from the fitted curve at half-maximal effect; nearly all actives have a fitted effect of over 55% in size
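Cell growth measured by CellTiter-Glo luminescence after a minimum 48 h, 37 C compound exposure with 20 nM CPT in Tdp1-knockout DT40 cells stably expressing hTDP1, seeded 400/well; qHTS titration format.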
* marks the source's active call; other numbers are inactive results; [ ] = another dose, or the depositor's remark. Many of the other results were omitted from the sample, so hits are more common in it than they were. Unless noted, calls follow the shape of the dose curve; as a rule, active = well fitted curve in the direction sought with a large enough effect; inconclusive = small, poorly fitted or top-dose-only effect, or another doubt; inactive = no such curve, though single readings can be large; an effect the other way counts as inactive or inconclusive. Unless noted, % is scaled to controls: 0 for no effect and ±100 for the full control effect.

Results for COc1cc2c(cc1CNC(=O)C1CC(=O)N(Cc3cccnc3)C1)CCC2 (configuration not stated) ?
12-LOX inh: -1%

What do the screens show for `O=C(CCCN1C(=O)/C(=C\c2cccc(Br)c2)SC1=S)Nc1cccnc1`?
DT40 TDP1 no CPT: 15µM*; 12-LOX inh: -16%; HT1080 IDH1KD tx: 13µM*; HT1080-NT tox: 16µM*; IL-1B inflam inh: -51*; DT40 TDP1 CPT: inconclusive

How did Clc1ccccc1CSc1ccnc(SCc2ccccc2Cl)n1 do in these assays?
12-LOX inh: -14%

What do the screens show for `CC(C)(C)C(=O)NCc1ccnc2[nH]ccc12`?
12-LOX inh: 82%[176 µM]

How did CCCCOc1ccc(C2CC(=O)NC2=O)cc1 (configuration not stated) do in these assays?
DT40 TDP1 no CPT: -11%; 12-LOX inh: -23%; HT1080 IDH1KD tx: 8%; HT1080-NT tox: 5%; IL-1B inflam inh: 2; DT40 TDP1 CPT: 2%

What do the screens show for `CCOc1ccc(C2=C(C=Nc3c(C)n(C)n(-c4ccccc4)c3=O)C(c3ccc(F)cc3)c3ccccc3O2)cc1` (configuration not stated)?
DT40 TDP1 no CPT: inconclusive; HT1080 IDH1KD tx: 0%; HT1080-NT tox: 5%; IL-1B inflam inh: 0; DT40 TDP1 CPT: 23µM*

What do the screens show for `C/C(=N\NC(=O)c1ccc(C)s1)c1ccncc1`?
12-LOX inh: 3%

Results for N#CC1=C(SCC(=O)NC2CC2)NC(=O)C(C#N)C12CCCCC2 (configuration not stated) ?
DT40 TDP1 no CPT: -13%; 12-LOX inh: -4%; HT1080 IDH1KD tx: 1%; HT1080-NT tox: 10%; IL-1B inflam inh: 23; DT40 TDP1 CPT: -1%

How did CN1CCN(C2Cc3cc(F)ccc3Sc3ccc(Cl)cc32)CC1 (configuration not stated) do in these assays?
DT40 TDP1 no CPT: inconclusive; 12-LOX inh: 11%; HT1080 IDH1KD tx: inconclusive; HT1080-NT tox: -24%; IL-1B inflam inh: inconclusive; DT40 TDP1 CPT: inconclusive

Results for CCN(CC)CCNc1nc(SC)nc2sc3c(c12)CCN(C)C3 ?
DT40 TDP1 no CPT: inconclusive; 12-LOX inh: -9%; HT1080 IDH1KD tx: -17%; HT1080-NT tox: inconclusive; IL-1B inflam inh: inconclusive; DT40 TDP1 CPT: -3%

How did Cc1ccc(Nc2nc(-c3ccc(S(=O)(=O)N4CCOCC4)cc3)cs2)cc1Cl do in these assays?
DT40 TDP1 no CPT: 6.5µM*; 12-LOX inh: 1%; HT1080 IDH1KD tx: 16µM*; HT1080-NT tox: 23µM*; IL-1B inflam inh: -30; DT40 TDP1 CPT: 4.6µM*

How did Cc1ccc(/C=C/c2ccc(=O)n(Cc3ccccc3Cl)n2)cc1 do in these assays?
DT40 TDP1 no CPT: 26µM*; 12-LOX inh: 0%; HT1080 IDH1KD tx: -1%[9.24 µM]; HT1080-NT tox: inconclusive; IL-1B inflam inh: inconclusive; DT40 TDP1 CPT: 16µM*

How did COc1cc(C)cc2oc(=O)c(CC(=O)NCc3ccc(C)cc3)c(C)c12 do in these assays?
12-LOX inh: -8%

What do the screens show for `c1ccc(Cn2nnnc2C(c2cccnc2)N2CCN(c3ccccc3)CC2)cc1` (configuration not stated)?
DT40 TDP1 no CPT: 23µM*; 12-LOX inh: 2%; HT1080 IDH1KD tx: -1%[9.24 µM]; HT1080-NT tox: -25%; IL-1B inflam inh: -2; DT40 TDP1 CPT: 21µM*

Results for COc1ccc(N2CCN(C(=O)CN3C(=O)NC4(CCCc5ccccc54)C3=O)CC2)cc1 (configuration not stated) ?
DT40 TDP1 no CPT: 16µM*; 12-LOX inh: inconclusive; HT1080 IDH1KD tx: -14%; HT1080-NT tox: -4%; IL-1B inflam inh: -4; DT40 TDP1 CPT: -8%

Results for COc1ccc(NS(=O)(=O)c2cccc(NC(=O)c3cnccn3)c2)cc1Br ?
DT40 TDP1 no CPT: 18µM*; 12-LOX inh: 1%; HT1080 IDH1KD tx: -18%; HT1080-NT tox: -25%; IL-1B inflam inh: -20; DT40 TDP1 CPT: 16µM*

Results for COCCCNC(=S)N/N=C/c1ccc(OC)c(Br)c1 ?
DT40 TDP1 no CPT: inconclusive; 12-LOX inh: 25µM*; HT1080 IDH1KD tx: -2%; HT1080-NT tox: -7%; IL-1B inflam inh: -28; DT40 TDP1 CPT: inconclusive

What do the screens show for `CCOC(=O)N1CCN(c2cc(N3CCN(CC)CC3)c(F)cc2[N+](=O)[O-])CC1C` (configuration not stated)?
DT40 TDP1 no CPT: inconclusive; 12-LOX inh: -18%; HT1080 IDH1KD tx: inconclusive; HT1080-NT tox: 0%; IL-1B inflam inh: inconclusive; DT40 TDP1 CPT: 21µM*

What do the screens show for `CCC(=O)NCCNC(=O)c1nc2ccccc2c(=O)[nH]1`?
12-LOX inh: 33%

How did CC(=O)N1c2ccc(S(=O)(=O)NCCC(=O)N3CCC(C)CC3)cc2CC1C (configuration not stated) do in these assays?
DT40 TDP1 no CPT: -18%; 12-LOX inh: 7%; HT1080 IDH1KD tx: -2%; HT1080-NT tox: 17%; IL-1B inflam inh: 16; DT40 TDP1 CPT: inconclusive

Results for CCOc1cccc(C2C=C(c3ccc4c(c3)OCO4)NC(c3ccccc3F)N2)c1O (configuration not stated) ?
DT40 TDP1 no CPT: 16µM*; DT40 TDP1 CPT: 11µM*

How did O=C(COc1cc2oc(=O)c3c(c2cc1Cl)CCC3)NCc1ccccn1 do in these assays?
DT40 TDP1 no CPT: 10%; HT1080 IDH1KD tx: -4%; HT1080-NT tox: -6%; IL-1B inflam inh: 0; DT40 TDP1 CPT: -7%

Screening results as filed in PubChem BioAssay.
